Experimental data: the antibiotic and cytotoxicity screens of Wong et al. (2023)
The whole screen tested about 39,000 compounds, of which about 3,300 (8.5%) were called active. This excerpt belongs to a sample that is enriched for actives.

tested on: HepG2; assay: cytotoxicity call (relative viability < 0.9); conditions: 10 µM

| Compound | cytotoxicity call |
| --- | --- |
| Cc1ccc(S(=O)(=O)N(C)C[C@H]2OCCCC[C@H](C)Oc3ccc(NS(=O)(=O)c4ccc(Cl)cc4)cc3C(=O)N([C@@H](C)CO)C[C@@H]2C)cc1 | active |
| C[C@@H]1CCCCO[C@H](CN(C)S(=O)(=O)c2ccc(Cl)cc2)[C@H](C)CN([C@@H](C)CO)C(=O)c2cc(NC(=O)Nc3ccc4c(c3)OCO4)ccc2O1 | active |
| C[C@@H]1CCCCO[C@@H](CN(C)C(=O)c2ccncc2)[C@@H](C)CN([C@@H](C)CO)C(=O)c2cc(NC(=O)C3CCCCC3)ccc2O1 | inactive |
| Cc1ccc(S(=O)(=O)Nc2ccc3c(c2)C(=O)N([C@@H](C)CO)C[C@@H](C)[C@H](CN(C)C(=O)Cc2ccccc2)OCCCC[C@H](C)O3)cc1 | inactive |
| COc1ccc(NC(=O)N(C)C[C@H]2OCCCC[C@@H](C)Oc3ccc(NC(=O)Cc4ccccc4)cc3C(=O)N([C@@H](C)CO)C[C@H]2C)cc1 | inactive |
| C[C@H](CO)N1C[C@H](C)[C@@H](CN(C)Cc2ccc(Oc3ccccc3)cc2)Oc2ccc(NC(=O)CCCN(C)C)cc2C1=O | inactive |
| C[C@@H]1CN([C@@H](C)CO)C(=O)Cc2cc(NS(=O)(=O)c3ccccc3)ccc2O[C@@H]1CN(C)Cc1ccc(Cl)c(Cl)c1 | active |
| COc1ccccc1NC(=O)N(C)C[C@@H]1Oc2ncc(Br)cc2C(=O)N([C@H](C)CO)C[C@H]1C | inactive |
| Cc1cccc(N[C@H]2CS(=O)(=O)C[C@@H]2O)c1 | inactive |
| C[C@@H]1CN([C@H](C)CO)C(=O)Cc2cc(NC(=O)Cn3cnnn3)ccc2O[C@H]1CN(C)S(=O)(=O)c1ccc(Cl)cc1 | inactive |
| C[C@H](CO)N1C[C@H](C)[C@H](CN(C)CC2CCCCC2)OCCCC[C@H](C)Oc2ccc(NC(=O)Nc3ccccc3)cc2C1=O | active |
| C[C@H]1CN([C@@H](C)CO)S(=O)(=O)c2ccc(C#CC3CC3)cc2O[C@@H]1CN(C)C(=O)c1cccc(F)c1 | inactive |
| Cc1noc(C)c1S(=O)(=O)N(C)C[C@@H]1OCCCC[C@H](C)Oc2ccc(NS(=O)(=O)c3cn(C)cn3)cc2C(=O)N([C@@H](C)CO)C[C@H]1C | inactive |
| Cc1noc(C)c1NC(=O)N(C)C[C@H]1Oc2ccc(NS(=O)(=O)c3cn(C)cn3)cc2CC(=O)N([C@H](C)CO)C[C@@H]1C | inactive |
| C[C@H](CO)N1C[C@H](C)[C@@H](CN(C)Cc2ccc(C(F)(F)F)cc2)Oc2ccc(NC(=O)Nc3cccc4ccccc34)cc2C1=O | inactive |
| C[C@H](CO)N1C[C@H](C)[C@H](CN(C)Cc2ccncc2)Oc2ccc(NS(=O)(=O)c3cccs3)cc2C1=O | inactive |
| O=C(O)CNC(=O)c1cc2ccccc2[nH]1 | inactive |
| C[C@H](CO)N1C[C@H](C)[C@@H](CN(C)Cc2ccccc2)Oc2ccc(NC(=O)CCCN(C)C)cc2C1=O | inactive |
| C[C@H](CO)N1C[C@H](C)[C@H](CN(C)Cc2ccc(C(=O)Nc3ccccc3N)cc2)OCc2cnnn2CCCC1=O | inactive |
| C[C@H]1CCc2[nH]c3ccccc3c2C1 | active |

| Compound | cytotoxicity call |
| --- | --- |
| C[C@@H]1CN([C@H](C)CO)C(=O)c2cc(NC(=O)c3ccccc3)ccc2O[C@@H](C)CCCCO[C@@H]1CN(C)Cc1ccncc1 | inactive |
| C[C@@H]1CN([C@H](C)CO)C(=O)c2cc(NC(=O)Nc3ccc(F)cc3)ccc2O[C@@H](C)CCCCO[C@H]1CN(C)C(=O)Nc1ccc(C(F)(F)F)cc1 | active |
| C[C@@H]1CN([C@@H](C)CO)C(=O)c2cccc(NC(=O)c3ccc(-c4nccs4)cc3)c2O[C@@H]1CN(C)Cc1ccc(-c2ccccc2)cc1 | active |
| O=C(O)c1ccc(O)cc1O | inactive |
| CCS(=O)(=O)Nc1ccc2c(c1)C(=O)N(C)C[C@H](OC)[C@@H](C)CN(C(=O)c1ccc3c(c1)OCO3)[C@@H](C)CO2 | inactive |
| C[C@@H]1CCCCO[C@H](CN(C)C(=O)Nc2ccc(C(F)(F)F)cc2)[C@H](C)CN([C@H](C)CO)C(=O)c2cc(NS(=O)(=O)c3cn(C)cn3)ccc2O1 | inactive |
| O=C(NCCCN1CCOCC1)[C@H]1[C@H](CO)[C@H]2Cn3c(cccc3=O)[C@@H]1N2C(=O)C1CCCC1 | inactive |
| COc1ccc(S(=O)(=O)Nc2ccc3c(c2)CC(=O)N([C@@H](C)CO)C[C@@H](C)[C@H](CN(C)S(=O)(=O)c2ccccc2)O3)cc1 | inactive |
| C[C@@H]1CN([C@@H](C)CO)C(=O)c2cc(-c3ccc(C(=O)N(C)C)cc3)cnc2O[C@H]1CN(C)C(=O)CN(C)C | inactive |
| C[C@@H]1CN([C@@H](C)CO)C(=O)Cc2cc(NC(=O)Nc3ccc4c(c3)OCO4)ccc2O[C@@H]1CN(C)Cc1ccc(C(F)(F)F)cc1 | inactive |
| COc1ccc(CN(C)C[C@@H]2OCCCC[C@@H](C)Oc3ccc(NC(=O)NC(C)C)cc3C(=O)N([C@H](C)CO)C[C@@H]2C)cc1 | inactive |
| C[C@@H]1CCCCO[C@@H](CN(C)CC2CCCCC2)[C@@H](C)CN([C@@H](C)CO)C(=O)c2cc(NC(=O)Nc3cccc4ccccc34)ccc2O1 | active |
| COCC(=O)N1C[C@@H](C)[C@@H](OC)CN(C)C(=O)c2cc(NC(=O)c3cc(C)on3)ccc2OC[C@@H]1C | inactive |
| C[C@H](CO)N1C[C@H](C)[C@H](CN(C)Cc2ccc3c(c2)OCO3)OCCCC[C@H](C)Oc2ccc(NC(=O)NC3CCCCC3)cc2C1=O | active |
| COc1ccc(NC(=O)N(C)C[C@H]2Oc3c(NS(C)(=O)=O)cccc3C(=O)N([C@H](C)CO)C[C@H]2C)cc1 | inactive |
| Cc1nc(-c2ccccc2)cs1 | inactive |
| CN(CC(=O)NCc1ccccn1)S(=O)(=O)c1cc(Br)cnc1N | active |
| Cc1ccc2c(=O)c3ccccc3n(CCCN)c2c1C | active |
| C[C@H](CO)N1C[C@H](C)[C@@H](CN(C)C(=O)Nc2ccccc2)Oc2cc(C#C[C@@H](C)O)ccc2S1(=O)=O | inactive |
| N[C@H](C(=O)O)c1cc(O)cc(O)c1 | inactive |
